For 15 sequences, binding signal results are on record in publication PMC3218832.

Targets include RELARELA (p65 homodimer) (Homo sapiens, UniProt Q04206 1-307); p50p50 homodimer (Homo sapiens, UniProt P19838 7-356); RELB subunit;p50 subunit (Homo sapiens;Homo sapiens, UniProt Q01201;P19838 120-401;7-356).
Common to all, as to test: protein binding microarray; high values mean tight binding
Common to all, as to settings: dsDNA, one strand shown

Another experiment deals with T1, p52p52 homodimer (Homo sapiens, UniProt Q00653 4-332).
T1 sequence: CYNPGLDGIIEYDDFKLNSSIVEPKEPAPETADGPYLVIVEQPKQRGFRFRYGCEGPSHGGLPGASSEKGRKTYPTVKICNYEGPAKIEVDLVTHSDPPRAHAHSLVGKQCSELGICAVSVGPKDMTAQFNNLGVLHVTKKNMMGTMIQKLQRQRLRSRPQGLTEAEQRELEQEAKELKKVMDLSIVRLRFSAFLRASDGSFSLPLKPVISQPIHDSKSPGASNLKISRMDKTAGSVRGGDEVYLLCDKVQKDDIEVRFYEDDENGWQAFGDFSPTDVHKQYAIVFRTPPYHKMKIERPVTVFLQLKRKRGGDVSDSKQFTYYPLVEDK

Experiment [1] concerns the target RELA (p65) subunit of heterodimer;p50 subunit (Homo sapiens;Homo sapiens, UniProt Q04206;P19838 1-307;7-356).
The target of experiment [2] is RELA (p65) subunit of heterodimer;p52 subunit (Homo sapiens;Homo sapiens, UniProt Q04206;Q00653 1-307;4-332).
The next experiment concerns the target T2, RELB subunit;p52 subunit (Homo sapiens;Homo sapiens, UniProt Q01201;Q00653 120-401;4-332).
T2 sequence 1: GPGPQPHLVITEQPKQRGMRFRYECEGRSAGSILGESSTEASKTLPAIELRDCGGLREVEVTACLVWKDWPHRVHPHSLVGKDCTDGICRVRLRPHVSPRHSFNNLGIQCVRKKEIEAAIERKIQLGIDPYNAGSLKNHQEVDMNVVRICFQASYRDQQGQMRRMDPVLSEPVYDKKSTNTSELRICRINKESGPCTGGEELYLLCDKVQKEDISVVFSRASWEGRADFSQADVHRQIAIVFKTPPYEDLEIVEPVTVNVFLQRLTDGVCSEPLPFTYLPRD
T2 sequence 2: T1 sequence

The target of experiment [3] is C-Rel subunit;p50 subunit (Homo sapiens;Homo sapiens, UniProt Q04864;P19838 1-285;7-356).
In experiment [4] the target is T3, C-Rel subunit;p52 subunit (Homo sapiens;Homo sapiens, UniProt Q04864;Q00653 1-285;4-332).
T3 sequence 1: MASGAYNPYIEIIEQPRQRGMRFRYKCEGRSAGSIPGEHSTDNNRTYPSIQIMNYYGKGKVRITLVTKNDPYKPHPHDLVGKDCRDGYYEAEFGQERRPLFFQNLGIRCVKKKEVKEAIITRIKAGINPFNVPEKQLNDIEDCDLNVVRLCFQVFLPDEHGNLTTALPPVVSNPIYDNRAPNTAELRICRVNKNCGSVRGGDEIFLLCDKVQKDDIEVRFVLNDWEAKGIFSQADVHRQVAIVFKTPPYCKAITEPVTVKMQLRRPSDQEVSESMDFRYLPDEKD
T3 sequence 2: T1 sequence

Chain of RELARELA (p65 homodimer) (Q04206 1-307): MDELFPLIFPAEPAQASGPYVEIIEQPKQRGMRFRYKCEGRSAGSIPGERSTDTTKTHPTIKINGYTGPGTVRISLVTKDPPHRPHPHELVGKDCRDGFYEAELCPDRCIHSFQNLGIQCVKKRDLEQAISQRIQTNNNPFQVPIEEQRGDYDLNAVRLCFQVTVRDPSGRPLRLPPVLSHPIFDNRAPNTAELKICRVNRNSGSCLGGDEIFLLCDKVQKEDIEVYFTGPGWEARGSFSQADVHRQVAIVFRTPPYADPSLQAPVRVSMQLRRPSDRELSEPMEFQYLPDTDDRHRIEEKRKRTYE
Chain of RELA (p65) subunit of heterodimer;p50 subunit (Q04206 1-307, chain 1 of 2): as the sequence (Q04206 1-307) above
Chain of RELA (p65) subunit of heterodimer;p50 subunit (P19838 7-356, chain 2 of 2): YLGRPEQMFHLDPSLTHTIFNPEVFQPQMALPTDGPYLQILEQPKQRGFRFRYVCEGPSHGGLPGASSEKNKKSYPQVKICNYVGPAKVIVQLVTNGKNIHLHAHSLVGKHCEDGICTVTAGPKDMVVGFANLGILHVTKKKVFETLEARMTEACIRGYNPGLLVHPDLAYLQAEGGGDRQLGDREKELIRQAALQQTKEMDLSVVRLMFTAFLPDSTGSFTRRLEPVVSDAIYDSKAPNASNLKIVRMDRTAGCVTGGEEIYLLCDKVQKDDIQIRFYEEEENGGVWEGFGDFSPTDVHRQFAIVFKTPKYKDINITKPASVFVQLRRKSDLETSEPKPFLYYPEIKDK
Chain of p50p50 homodimer (P19838 7-356): as the sequence (P19838 7-356, chain 2 of 2) above

With GGGTTACTCCC, the binding signal worked out at 0.497 z-score in the experiment with RELARELA (p65 homodimer); 0.249 z-score with p50p50 homodimer; 1.29 z-score with p52p52 homodimer; 0.568 z-score in experiment [1]; 0.789 z-score in [2]; 0.354 z-score with RELB subunit;p50 subunit. Moreover, the binding signal with RELB subunit;p52 subunit was determined as 0.378 z-score; in experiment [3] it was 0.398 z-score; in experiment [4], 0.657 z-score.

In the case of AAGAATTTCCT, the binding signal with RELARELA (p65 homodimer) is 1.63 z-score; in the experiment with p50p50 homodimer it was -0.591 z-score; with p52p52 homodimer, -0.35 z-score; in [1], -0.206 z-score; in experiment [2], -0.329 z-score; in the experiment with RELB subunit;p50 subunit, -0.672 z-score. The figures for the binding signal (with RELB subunit;p52 subunit; in experiment [3]; in experiment [4]) were -0.375 z-score, 0.0204 z-score and -0.227 z-score, respectively.

As for GAAAGGTTCCC, the binding signal with RELARELA (p65 homodimer) was 0.328 z-score; with p50p50 homodimer, -0.486 z-score; with p52p52 homodimer, -0.241 z-score; in experiment [1], -0.184 z-score; in [2], -0.334 z-score; in the experiment with RELB subunit;p50 subunit, -0.203 z-score. The results for the binding signal (with RELB subunit;p52 subunit; in [3]; in experiment [4]) were -0.316 z-score, -0.141 z-score and -0.167 z-score, respectively.

As to CAAAAACCCCT, the binding signal with RELARELA (p65 homodimer) stood at 1.05 z-score; with p50p50 homodimer, 1.47 z-score; with p52p52 homodimer, 2.66 z-score; in [1] it was 1.84 z-score; in experiment [2] it was 2.09 z-score; in the experiment with RELB subunit;p50 subunit, 2.09 z-score. Moreover, the binding signal with RELB subunit;p52 subunit was determined as 2.18 z-score; in experiment [3], 1.37 z-score; in experiment [4], 2.28 z-score.

Regarding AGATGGCTCCC, the binding signal in the experiment with RELARELA (p65 homodimer) was -0.478 z-score; with p50p50 homodimer, -1.77 z-score; in the experiment with p52p52 homodimer, -0.619 z-score; in experiment [1], -0.849 z-score; in experiment [2] it was -0.797 z-score; with RELB subunit;p50 subunit it was -0.91 z-score. Also, the binding signal is -0.841 z-score with RELB subunit;p52 subunit, -1.25 z-score in experiment [3] and -0.874 z-score in experiment [4].

Regarding CGAAGGACCCT, the binding signal with RELARELA (p65 homodimer) was -1.31 z-score; with p50p50 homodimer it was -1.42 z-score; with p52p52 homodimer it was -0.622 z-score; in experiment [1], -0.948 z-score; in [2] it was -0.812 z-score; with RELB subunit;p50 subunit, -0.928 z-score. The binding signal was -0.721 z-score with RELB subunit;p52 subunit, -1.47 z-score in experiment [3] and -0.87 z-score in experiment [4].

Turning to CGGGTCGTCCT, the binding signal with RELARELA (p65 homodimer) is -0.683 z-score; with p50p50 homodimer it was -1.36 z-score; in the experiment with p52p52 homodimer it was -0.504 z-score; in experiment [1], -0.972 z-score; in experiment [2], -0.834 z-score; with RELB subunit;p50 subunit it was -0.864 z-score. The results for the binding signal (in the experiment with RELB subunit;p52 subunit; in experiment [3]; in experiment [4]) were -0.859 z-score, -1.15 z-score and -0.64 z-score, respectively.

Take CAGTTTATCCC: the binding signal with RELARELA (p65 homodimer) is 0.419 z-score; in the experiment with p50p50 homodimer, -0.117 z-score; with p52p52 homodimer it was 0.0692 z-score; in [1], -0.133 z-score; in [2], -0.195 z-score; with RELB subunit;p50 subunit, -0.213 z-score. Besides, the values for the binding signal (in the experiment with RELB subunit;p52 subunit; in experiment [3]; in [4]) were -0.287 z-score, 0.0891 z-score and -0.0511 z-score, respectively.

As for AAAAAGGTCCC, the binding signal turned out to be 0.243 z-score in the experiment with RELARELA (p65 homodimer); 0.679 z-score with p50p50 homodimer; 0.569 z-score with p52p52 homodimer; 0.331 z-score in [1]; 0.184 z-score in [2]; 0.63 z-score with RELB subunit;p50 subunit. The binding signal with RELB subunit;p52 subunit is 0.428 z-score; in experiment [3], 0.216 z-score; in experiment [4] it was 0.157 z-score.

On to GAGGGAGCCCT, for which the binding signal was -0.902 z-score in the experiment with RELARELA (p65 homodimer); -0.904 z-score with p50p50 homodimer; -0.464 z-score in the experiment with p52p52 homodimer; -0.859 z-score in experiment [1]; -0.736 z-score in experiment [2]; -0.793 z-score with RELB subunit;p50 subunit. The figures for the binding signal (with RELB subunit;p52 subunit; in experiment [3]; in experiment [4]) were -0.682 z-score, -1.28 z-score and -0.682 z-score, respectively.

For the sequence AGGTAAACCCC, the binding signal with RELARELA (p65 homodimer) worked out at 1.17 z-score; with p50p50 homodimer, 0.722 z-score; with p52p52 homodimer, 2.16 z-score; in experiment [1], 1.25 z-score; in experiment [2], 1.68 z-score; in the experiment with RELB subunit;p50 subunit, 0.79 z-score. For the same sequence, the binding signal with RELB subunit;p52 subunit came out at 1.51 z-score; in experiment [3] it was 0.88 z-score; in [4], 2.02 z-score.

Take AGAGATGCCCT: the binding signal with RELARELA (p65 homodimer) is -0.748 z-score; in the experiment with p50p50 homodimer it was -1.63 z-score; with p52p52 homodimer, -0.655 z-score; in [1], -0.706 z-score; in experiment [2], -0.889 z-score; with RELB subunit;p50 subunit it was -1.04 z-score. Moreover, the binding signal is -0.94 z-score with RELB subunit;p52 subunit, -0.882 z-score in experiment [3] and -0.704 z-score in [4].

Take AGATACCCCCT: the binding signal with RELARELA (p65 homodimer) amounted to 0.103 z-score; with p50p50 homodimer, 1.43 z-score; with p52p52 homodimer it was 1.19 z-score; in experiment [1] it was 1.36 z-score; in experiment [2] it was 1.5 z-score; in the experiment with RELB subunit;p50 subunit, 1.38 z-score. Also, the binding signal with RELB subunit;p52 subunit worked out at 1.84 z-score; in [3], 1.13 z-score; in experiment [4] it was 1.24 z-score.

Regarding CAGATCCCCCT, the binding signal was -0.0668 z-score with RELARELA (p65 homodimer); 1.6 z-score with p50p50 homodimer; 1.41 z-score with p52p52 homodimer; 2.39 z-score in experiment [1]; 1.76 z-score in [2]; 2.45 z-score with RELB subunit;p50 subunit. Further, the binding signal was found to be 2.37 z-score with RELB subunit;p52 subunit, 1.85 z-score in experiment [3] and 1.37 z-score in experiment [4].

Take AAAAGGTCCCC: the binding signal with RELARELA (p65 homodimer) was 0.121 z-score; with p50p50 homodimer it was 0.934 z-score; with p52p52 homodimer it was 0.86 z-score; in experiment [1] it was 0.799 z-score; in [2] it was 0.753 z-score; in the experiment with RELB subunit;p50 subunit, 1.08 z-score. The binding signal with RELB subunit;p52 subunit amounted to 0.995 z-score; in [3] it was 0.454 z-score; in experiment [4], 0.594 z-score.
